The subject of assay [1] is NIH3T3. Nature of the assay: Cytotoxic Profiling of Annotated Libraries Using Quantitative High-Throughput Screening (AID 1296008). The note with it: Five cell lines viability, CellTiter-Glo ATP luminescence, 48-72 h; max response: active compounds read low. The gist of the method: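 Cytotoxicity was measured as CellTiter-Glo ATP luminescence, read after 10 min at room temperature. Compound treatment of the cells lasted 48 or 72 hr at 37 degrees Celsius in a qHTS format.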
A general note: Cellular ATP, detected with luciferase, serves as a proxy for viable cell number.

The test system of another assay is MCC-13. Nature of the assay: qHTS assay to identify novel small-molecules to repurpose for Merkel cell carcinoma treatment (AID 1296009). The note with it: MCC and control cell lines, CellTiter-Glo viability, 72 h; series mostly up to 46 µM. The gist of the method: (§1)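 Cell viability measured by CellTiter-Glo following 72 hr compound treatment at 37 degree celsius, with NPC and MIPE libraries tested in 8- and 11-point concentration series.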
(Quantitative high-throughput screening tests each substance at several concentrations.)

A further assay deals with MCC-26. The description is as above. The following applies: MCC and control cell lines, CellTiter-Glo viability, 72 h; series mostly up to 46 µM. The gist of the method:
as §1

The next assay concerns MKL-1. Described as above. The following applies: MCC and control cell lines, CellTiter-Glo viability, 72 h; series mostly up to 46 µM. The gist of the method: as §1
The test system of a further assay is MKL-2. The assay is described as above. The note with it: MCC and control cell lines, CellTiter-Glo viability, 72 h; series mostly up to 46 µM. The gist of the method: as §1
The next assay has as its system UISO. The assay is described as above. The note with it: MCC and control cell lines, CellTiter-Glo viability, 72 h; series mostly up to 46 µM. In short, it runs like this:
as §1

Another assay relates to HEK293T. The assay is described as above. The note with it: MCC and control cell lines, CellTiter-Glo viability, 72 h; at 44.8 µM (top of the series) unless noted. In short, it runs like this: as §1
For assay [2], the system named is NIH3T3. The description is as above. The following applies: MCC and control cell lines, CellTiter-Glo viability, 72 h; at 44.8 µM (top of the series) unless noted. In short, it runs like this: as §1

Records with an inconclusive call do not appear. A number with no mark means an inactive call. Active and inactive are the calls of the source. The call rests on the fitted dose curve; in most records, active means well fitted inhibition curve with a large enough effect; inconclusive means small, poorly fitted or top-dose-only effect; inactive means flat fitted curve, though single readings scatter.
Further: nearly all actives have a fitted effect of over 60% in size.
On the % scale 0 is the no-effect control and ±100 the full control effect; potency means the concentration at half of the fitted maximal effect.

On to `CC(Cc1ccc(O)cc1)NCC(O)c1cc(O)cc(O)c1` (centres undefined), for which, in the assay on NIH3T3 [1], the max response was -6.43%. Further, the Potency result in the assay on MCC-13, in the assay on MCC-26, with MKL-1, in the assay with MKL-2 and in the assay on UISO was “inactive” throughout.

For the compound `C[C@@H]1CC[C@H]2[C@@H](C)C(=O)O[C@@H]3O[C@@]4(C)CC[C@H]1[C@]32OO4`, in the assay on NIH3T3 [1], the max response was -12.8%. Further, the Potency entry in the assay with MCC-13, with MCC-26, in the assay on MKL-1 and with MKL-2 was “inactive” in each case.

Regarding `CC(C)(C)NC[C@H](O)c1ccc(O)cc1Cl`, the max response with NIH3T3 [1] was -4.5%. For the same compound, the Potency result in the assay on MCC-13, in the assay on MCC-26, with MKL-1, in the assay with MKL-2 and in the assay on UISO was “inactive” in each case.

As to `COc1cc2cc(c1Cl)N(C)C(=O)C[C@H](OC(=O)C(C)C)[C@]1(C)O[C@H]1[C@H](C)[C@@H]1C[C@@](O)(NC(=O)O1)[C@H](OC)C=CC=C(C)C2`, the max response in the assay with NIH3T3 [1] is -88.8%. Further, the Potency result with MCC-13, with MCC-26, in the assay with MKL-1, with MKL-2 and with UISO was “inactive” each time.

Take `Nc1ccc(N=Nc2ccccc2)cc1`: the Potency in the assay on NIH3T3 [1] was 6860 nM (active). Moreover, the Potency result with MCC-13, with MCC-26 and in the assay with MKL-1 was “inactive” each time.

For the compound `C#CC1(O)CCC2C3CCC4=CC(=O)CCC4(C)C3CCC21C` (centres undefined), the max response with NIH3T3 [1] was 0.477%. Further, the Potency entry with MCC-13, in the assay with MCC-26, with MKL-1, in the assay on MKL-2 and in the assay with UISO was “inactive” in each case.

As for `CC[C@@]1(O)C(=O)OCc2c1cc1n(c2=O)Cc2cc3ccccc3nc2-1`, the Potency is 148 nM (active) in the assay on NIH3T3 [1]; 26.4 nM (active) with MCC-13; 74.3 nM (active) with MCC-26; 33.2 nM (active) with MKL-1; 74.3 nM (active) in the assay on MKL-2; 29.6 nM (active) in the assay on UISO.

Take `C[C@]12CC[C@H]3[C@@H](CCC4=CC(=O)CC[C@@]43C)[C@H]1CC[C@H]2OC(=O)CCC1CCCC1`: the max response in the assay with NIH3T3 [1] was 3.21%. The compound was called inactive with HEK293T. For the same compound, the Potency result in the assay with MCC-13, with MCC-26, in the assay with MKL-1, with MKL-2 and with UISO was “inactive” throughout.

With `CC(=CCCC1=CCC(C2=CC(=O)OC2O)OC1O)CCC1=C(C)CCCC1(C)C` (centres undefined), in the assay on NIH3T3 [1], the max response was -0.889%. Also, the Potency entry with MCC-13, in the assay with MCC-26, with MKL-1, with MKL-2 and with UISO was “inactive” throughout.

Consider `CC(C)[C@H]1C(=O)N[C@H](CO)Cc2c[nH]c3cccc(c23)N1C`, for which the max response in the assay with NIH3T3 [1] is -1.36%. The Potency entry in the assay with MCC-13, with MCC-26, with MKL-1 and with MKL-2 was “inactive” throughout.

For the compound `O=C(O)COc1nc(Cl)c(Cl)cc1Cl`, in the assay with NIH3T3 [1], the max response is -4.26%. In addition, the Potency result in the assay on MCC-13, in the assay on MCC-26, in the assay with MKL-1, in the assay with MKL-2 and in the assay with UISO was “inactive” in each case.

As to `c1ccc(CCCN2CCN(CCOC(c3ccccc3)c3ccccc3)CC2)cc1`, the Potency with NIH3T3 [1] is 16600 nM (active); in the assay with MKL-2 it was 20900 nM (active). Further, the Potency entry in the assay on MCC-13, in the assay with MCC-26 and in the assay on MKL-1 was “inactive” throughout.

With `CCC(=O)O[C@@H]1C=C2CCC3C(CCC4(C)C3CC[C@@H]4OC(=O)CC)C2CC1` (some centres undefined), the compound was classed as inactive with NIH3T3 [1] and in the assay with NIH3T3 [2]. The Potency entry in the assay on MCC-13, with MCC-26, in the assay with MKL-1, in the assay on MKL-2 and in the assay on UISO was “inactive” in each case.

In the case of `COCCOCCO`, the max response with NIH3T3 [1] was 2.23%. Further, the Potency result in the assay with MCC-13, in the assay on MCC-26, with MKL-1, with MKL-2 and in the assay on UISO was “inactive” in each case.

Take `Nc1ccc(Cl)cc1`: the max response in the assay with NIH3T3 [1] is 2.51%. The Potency entry in the assay on MCC-13, with MCC-26, with MKL-1, in the assay with MKL-2 and in the assay on UISO was “inactive” in each case.

Consider `O=S(=O)(CC1CS1)c1ccc(Oc2ccccc2)cc1` (centres undefined), for which the max response in the assay on NIH3T3 [1] was -6.16%. For the same compound, the Potency result with MCC-13 and in the assay with MCC-26 was “inactive” in each case. Further, the Potency with MKL-1 is 23500 nM (active); in the assay with MKL-2, 16600 nM (active).

For the compound `O=C1CCC[C@@H]2[C@H]3CCCN4CCC[C@@H](CN12)[C@@H]34`, the outcome in the assay with NIH3T3 [1] and with NIH3T3 [2] was inactive. Moreover, the Potency entry in the assay with MCC-13, with MCC-26, with MKL-1, with MKL-2 and in the assay with UISO was “inactive” in each case.

The record behind these values is PubChem BioAssay (NCATS).
